Test results taken from PubChem BioAssay.
Active and inactive are the calls of the source. Unless noted, no rule for the calls is given here.

Tests used:
[1] = tested on: Wnt5a (protein binding on small-molecule microarray); assay: small molecules binding Wnt5a protein – biophysical, small-molecule microarray, 635/667 nm fluorescence, primary screen (AID 1142); details: 635 nm fluorescence, higher = more signal;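 also: fluorescence read at 667 nm with signal to noise per printed feature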
[2] = ATP-based viability of Huh7 replicon cells – cell-based, CellTiter-Glo luminescence, basal, 48 h, cytotoxicity control for HCV replication inhibitor project, primary screen (AID 1143); details: higher = more signal, called active from +8 up or from −8 down;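 also: Huh7 hepatoma cells carrying a hepatitis C replication reporter with no stimulus; test concentration not given here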
[3] = Pseudomonas biofilm growth suppression – PAO1 strain, BacTiter-Glo luminescence, LB-PBS, primary screen (AID 1144); details: P. aeruginosa PAO1 biofilm, 12 h, higher = more signal
[4] = basal CRE-LacZ reporter activity in PC12 – cell-based, unstimulated, primary screen (AID 1145); details: no forskolin, luminescence, 4.5 h, higher = more signal, called active from +8 up or from −8 down
[5] = forskolin-driven CRE-LacZ activity in PC12 – cell-based, CRE-LacZ reporter, forskolin-stimulated, primary screen (AID 1146); details: luminescence, 4.5 h, higher = more signal, called active from +8 up or from −8 down;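 also: PC12 cells with 6xCRE LacZ reporter stimulated by forskolin 10 µM; beta-galactosidase reporter signal reflecting CREB driven transcription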
[6] = biological target: Streptavidin (Streptomyces avidinii) (UniProt P22629); assay: compounds binding control protein streptavidin – biophysical, small-molecule microarray, 635/667 nm fluorescence, artefact control for SMM compound annotation, primary screen (AID 1147); details: higher = more signal;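 also: signal reflects streptavidin binding to arrayed compounds as a control protein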
[7] = probe aInhba binding on compound microarray – biochemical, small-molecule microarray, 635/667 nm fluorescence, primary screen (AID 1148); details: higher = more signal;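 also: score merges 667nm spot fluorescence with signal-to-noise for antibody binding to printed compounds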
[8] = biological target: Torsin-1A (Homo sapiens) (UniProt O14656); assay: TOR1A wild-type binding on microarray – cell lysate, small-molecule microarray, lysate, 635/667 nm, primary screen (AID 1149); details: COS7 hTOR1A-WT lysate, 635 nm fluorescence, higher = more signal
[9] = biological target: Torsin-1A (Homo sapiens) (UniProt O14656); assay: torsin A mutant lysate binding on microarrays – cell lysate, small-molecule microarray, COS7 lysate, 635/667 nm fluorescence, primary screen (AID 1150); details: COS7 hTOR1A mutant lysate, 635 nm fluorescence, higher = more signal;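 also: score pools 667 nm emission and signal to noise measuring lysate protein binding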
[10] = tested on: Sonic hedgehog protein (Shh); assay: Sonic hedgehog microarray binding compounds – biochemical, small-molecule microarray, 635/667 nm fluorescence, primary screen (AID 1151); details: 635 nm fluorescence, higher = more signal;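 also: Shh protein binding to compounds spotted on small-molecule microarray slides; score combines spot fluorescence intensity with signal-to-noise across triplicate slides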
[11] = optical density shifts of acrAB sulA E. coli – strain DRC41, OD650, 48 h, E. coli filamentation inducer project, primary screen (AID 1152); details: higher = more signal, called active from +8 up or from −8 down;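 also: E. coli MC1000 strain DRC41 lacking acrAB efflux pump and sulA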
[12] = probe aLefty1 binding on compound microarray – biochemical, small-molecule microarray, 635/667 nm fluorescence, primary screen (AID 1153); details: higher = more signal;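 also: score merges spot fluorescence with signal-to-noise ratio from the scanned slide images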
[13] = plasmodial surface anion channel blockers, osmotic lysis – cell-based, P. falciparum Indochina, OD700, 1 h, primary screen (AID 1154); details: P. falciparum Indochina infected RBC osmotic lysis, higher = more signal, called active from +8 up or from −8 down
[14] = plasmodial surface anion channel blockers, osmotic lysis – cell-based, P. falciparum Indochina, OD700, 2 h, primary screen (AID 1155);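 also: lysis reports solute entry through the parasite surface anion channel PSAC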; details: P. falciparum Indochina infected erythrocytes, higher = more signal, called active from +8 up or from −8 down
[15] = changes in parasitized red cell lysis, either direction – P. falciparum Indochina, OD700, 3 h, PSAC antagonist project, primary screen (AID 1156); details: P. falciparum-infected erythrocytes, osmotic lysis, higher = more signal, called active from +8 up or from −8 down
[16] = plasmodial surface anion channel blockers, osmotic lysis – cell-based, P. falciparum Indochina, OD700, 18 h, primary screen (AID 1157); details: P. falciparum Indochina infected erythrocytes, osmotic lysis OD700, 18 h; higher = more signal, called active from +8 up or from −8 down
[17] = S6 kinase pathway phospho-S6 level changes – cell-based, A549, cytoblot, luminescence, serum-stimulated, primary screen (AID 1158); details: 5 h, higher = more signal;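 also: serum-stimulated A549 lung adenocarcinoma cells; signal is phosphorylated S6 detected by cytoblot immunostaining with HRP secondary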
[18] = biological target: NADPH oxidase 2 (Homo sapiens) (UniProt P04839); assay: compounds shifting NOX2 Amplex Red fluorescence – cell-based, HEK293-NOX2, PMA-stimulated, NOX inhibitor project, primary screen (AID 1159); details: 45 min, higher = more signal, called active from +8 up or from −8 down; also: test concentration not given here
[19] = biological target: NADPH oxidase 4 (Homo sapiens) (UniProt Q9NPH5); assay: compounds shifting NOX4 Amplex Red fluorescence – cell-based, HEK293-NOX4, tetracycline-induced, NOX inhibitor project, primary screen (AID 1160); details: HEK293-NOX4, Amplex Red H2O2 fluorescence, 45 min; higher = more signal, called active from +8 up or from −8 down
[20] = biological target: NADPH oxidase 5 (Homo sapiens) (UniProt Q96PH1); assay: compounds shifting NOX5 Amplex Red fluorescence – cell-based, HEK293-NOX5, NOX inhibitor project, primary screen (AID 1161); details: HEK293-NOX5, ionomycin, 45 min, higher = more signal
Chain of NADPH oxidase 5 (Homo sapiens) (Q96PH1 whole entry, looked up): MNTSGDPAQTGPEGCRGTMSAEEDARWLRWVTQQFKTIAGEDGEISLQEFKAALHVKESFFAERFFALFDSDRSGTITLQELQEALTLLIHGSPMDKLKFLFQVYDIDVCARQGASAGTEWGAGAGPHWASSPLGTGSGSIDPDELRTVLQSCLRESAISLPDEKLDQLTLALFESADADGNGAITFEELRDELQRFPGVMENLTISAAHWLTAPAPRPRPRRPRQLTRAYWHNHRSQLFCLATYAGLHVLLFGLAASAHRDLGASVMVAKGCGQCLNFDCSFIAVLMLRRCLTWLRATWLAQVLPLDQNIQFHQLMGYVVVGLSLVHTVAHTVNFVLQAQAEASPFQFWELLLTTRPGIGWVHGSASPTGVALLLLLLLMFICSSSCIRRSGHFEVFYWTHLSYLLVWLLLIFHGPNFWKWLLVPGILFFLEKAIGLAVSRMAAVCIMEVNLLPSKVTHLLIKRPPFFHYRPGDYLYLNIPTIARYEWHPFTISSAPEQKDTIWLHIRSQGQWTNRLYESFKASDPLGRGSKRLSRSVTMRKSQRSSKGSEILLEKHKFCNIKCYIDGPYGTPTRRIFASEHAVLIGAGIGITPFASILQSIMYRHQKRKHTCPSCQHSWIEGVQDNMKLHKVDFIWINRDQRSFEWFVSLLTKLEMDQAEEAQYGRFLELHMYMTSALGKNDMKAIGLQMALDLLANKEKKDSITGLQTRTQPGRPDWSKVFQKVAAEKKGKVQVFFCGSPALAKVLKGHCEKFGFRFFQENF

Chain of NADPH oxidase 2 (Homo sapiens) (P04839 whole entry, looked up): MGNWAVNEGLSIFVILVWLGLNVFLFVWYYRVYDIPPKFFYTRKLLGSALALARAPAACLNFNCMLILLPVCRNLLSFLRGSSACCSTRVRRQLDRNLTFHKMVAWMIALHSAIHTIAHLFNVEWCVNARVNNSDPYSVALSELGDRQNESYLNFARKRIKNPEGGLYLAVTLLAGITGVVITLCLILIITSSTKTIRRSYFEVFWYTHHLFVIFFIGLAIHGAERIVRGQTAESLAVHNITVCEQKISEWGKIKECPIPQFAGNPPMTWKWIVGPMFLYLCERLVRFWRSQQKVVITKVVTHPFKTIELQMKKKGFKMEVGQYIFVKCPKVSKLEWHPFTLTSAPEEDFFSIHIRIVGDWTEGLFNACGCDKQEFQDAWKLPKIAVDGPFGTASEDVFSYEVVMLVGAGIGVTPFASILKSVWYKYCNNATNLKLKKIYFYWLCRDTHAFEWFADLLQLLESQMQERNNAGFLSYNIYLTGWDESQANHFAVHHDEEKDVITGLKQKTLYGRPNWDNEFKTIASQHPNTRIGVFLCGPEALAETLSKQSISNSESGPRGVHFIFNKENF
Chain of Streptavidin (Streptomyces avidinii) (P22629 whole entry, looked up): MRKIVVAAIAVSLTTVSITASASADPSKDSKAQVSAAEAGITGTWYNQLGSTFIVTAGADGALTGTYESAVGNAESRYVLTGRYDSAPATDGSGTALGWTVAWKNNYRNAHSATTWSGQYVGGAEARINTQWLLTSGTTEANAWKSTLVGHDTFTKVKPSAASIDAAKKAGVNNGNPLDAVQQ
Chain of NADPH oxidase 4 (Homo sapiens) (Q9NPH5 whole entry, looked up): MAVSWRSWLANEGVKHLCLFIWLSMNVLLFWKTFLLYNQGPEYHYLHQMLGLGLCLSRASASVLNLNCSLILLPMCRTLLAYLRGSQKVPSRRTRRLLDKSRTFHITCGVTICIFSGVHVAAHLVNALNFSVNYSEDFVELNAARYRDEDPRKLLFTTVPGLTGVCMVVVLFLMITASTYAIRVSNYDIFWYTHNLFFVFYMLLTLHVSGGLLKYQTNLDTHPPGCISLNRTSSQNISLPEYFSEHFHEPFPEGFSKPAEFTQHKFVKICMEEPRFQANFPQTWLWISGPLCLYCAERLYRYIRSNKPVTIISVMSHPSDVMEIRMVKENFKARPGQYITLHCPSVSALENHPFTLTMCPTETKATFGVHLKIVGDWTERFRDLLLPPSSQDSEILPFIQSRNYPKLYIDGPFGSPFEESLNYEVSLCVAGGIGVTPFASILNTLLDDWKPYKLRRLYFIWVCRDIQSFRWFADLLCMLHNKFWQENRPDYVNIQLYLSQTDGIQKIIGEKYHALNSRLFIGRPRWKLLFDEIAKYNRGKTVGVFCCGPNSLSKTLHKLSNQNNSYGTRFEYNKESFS
Chain of Torsin-1A (Homo sapiens) (O14656 whole entry, looked up): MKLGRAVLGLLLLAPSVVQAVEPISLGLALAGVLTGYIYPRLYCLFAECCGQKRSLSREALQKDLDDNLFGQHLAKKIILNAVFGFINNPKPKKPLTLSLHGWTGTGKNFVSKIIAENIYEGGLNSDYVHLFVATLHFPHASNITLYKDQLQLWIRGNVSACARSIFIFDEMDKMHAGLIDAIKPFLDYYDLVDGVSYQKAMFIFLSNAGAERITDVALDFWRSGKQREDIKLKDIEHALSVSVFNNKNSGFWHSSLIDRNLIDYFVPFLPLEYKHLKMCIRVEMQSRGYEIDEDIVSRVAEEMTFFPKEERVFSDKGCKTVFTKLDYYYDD

| Structure (SMILES) | composite z-score [1] | z-score [2] | z-score [3] | z-score [4] | z-score [5] | composite z-score [6] | composite z-score [7] | composite z-score [8] | composite z-score [9] | composite z-score [10] | z-score [11] | composite z-score [12] | z-score [13] | z-score [14] | z-score [15] | z-score [16] | z-score [17] | z-score [18] | z-score [19] | z-score [20] |
| --- | --- | --- | --- | --- | --- | --- | --- | --- | --- | --- | --- | --- | --- | --- | --- | --- | --- | --- | --- | --- |
| CC(CCN1CCCCc2nc(C)c(C)cc21)=NOC[C@@H](O)COCc1ccco1 | 0.59 | 0.159 (inactive) | 0.676 (inactive) | 0.662 (inactive) | 0.758 (inactive) | -0.555 | -0.15 | 3.74 | 3.23 | 2.31 | 0.721 (inactive) | -0.0559 | 1.56 (inactive) | 0.279 (inactive) | 0.876 (inactive) | 0.343 (inactive) | 0.327 | -1.07 (inactive) | -0.199 (inactive) | -0.153 |
| O=C1C[C@@H](O)[C@@H](O)[C@@H]2[C@@H]3C(=O)N(c4cccc(Oc5ccccc5)c4)C(=O)[C@@H]3CC[C@H]12 | 0.114 | 0.393 (inactive) | 0.247 (inactive) | 2.51 (inactive) | 0.287 (inactive) | 0.0742 | -0.183 | 0.162 | 0.331 | 0.669 | -0.367 (inactive) | 0.0446 | 0.429 (inactive) | 0.0618 (inactive) | -0.195 (inactive) | -0.0653 (inactive) | -0.875 | -0.0166 (inactive) | 0.6 (inactive) | 0.124 |
| CCc1cc2c(nc1CC)CCN(CCC(C)=NO[C@@H](C)c1cn([C@H](CO)Cc3ccccc3)nn1)C2 | -0.144 | -0.519 (inactive) | 0.434 (inactive) | -0.892 (inactive) | -1.03 (inactive) | 0.453 | -0.0087 | 1.1 | 0.216 | 0.961 | 0.0933 (inactive) | -0.0011 | 4.48 (inactive) | 0.586 (inactive) | -0.0919 (inactive) | 0.49 (inactive) | 0.434 | -1.4 (inactive) | 0.033 (inactive) | 0.858 |
| CC(CCN1CCc2nc(-c3ccccc3)c(-c3ccccc3)cc2C1)=NOC[C@@H](O)COCc1ccco1 | 0.133 | 0.42 (inactive) | -0.255 (inactive) | -0.878 (inactive) | -0.724 (inactive) | 0.526 | -0.0589 | 1.15 | 1.25 | 1.31 | 1.17 (inactive) | -0.101 | 3.04 (inactive) | 0.369 (inactive) | 0.686 (inactive) | 0.195 (inactive) | 0.615 | -0.636 (inactive) | -0.00269 (inactive) | -0.624 |
| CCCNC(=O)OC[C@H]1O[C@H](CCON=C(C)CCN2CCc3nc(CC)c(CC)cc3C2)C=C[C@@H]1Oc1ccc(OC)cc1 | -0.0552 | -2.1 (inactive) | -0.546 (inactive) | 10.3 (active) | 0.82 (inactive) | 0.333 | -0.0405 | 0.686 | 0.481 | 0.391 | -0.611 (inactive) | -0.0949 | 8.46 (active) | 1.12 (inactive) | 1.66 (inactive) | 0.539 (inactive) | 0.58 | -3.19 (inactive) | -1.7 (inactive) | -3.32 |
| CC(C)CON=C1C[C@@H](O)[C@@H](O)[C@@H]2[C@@H]3C(=O)N(c4cccc(Oc5ccccc5)c4)C(=O)[C@@H]3CC[C@@H]12 | 0.0462 | -1.26 (inactive) | 0.272 (inactive) | -0.11 (inactive) | 0.0421 (inactive) | 0.977 | -0.016 | 0.486 | 0.181 | 1.7 | -0.211 (inactive) | -0.321 | 2.34 (inactive) | -0.696 (inactive) | 1.07 (inactive) | -1.36 (inactive) | 0.6 | -0.191 (inactive) | 0.352 (inactive) | -0.51 |
| CSCC[C@@H]1NC(=O)CC=C[C@@H](C)COC(=O)[C@@H](C)COC1=O | -0.0993 | -0.184 (inactive) | 0.117 (inactive) | -0.476 (inactive) | -0.846 (inactive) | -1.03 | -0.0736 | 2.66 | 2.1 | 1.81 | -0.136 (inactive) | -0.283 | -0.434 (inactive) | 0.28 (inactive) | 0.742 (inactive) | 0.0841 (inactive) | -0.0649 | -1.13 (inactive) | 0.279 (inactive) | 0.238 |
| COc1cccc([C@H]2Oc3ccc(OC)cc3C(=NO[C@@H](C)c3cn([C@H](CO)Cc4ccccc4)nn3)[C@@H]2O)c1 | -0.353 | -0.404 (inactive) | 0.0128 (inactive) | 6.77 (inactive) | 0.661 (inactive) | 0.326 | -0.0986 | -0.44 | -0.137 | -0.243 | -2.4 (inactive) | -0.147 | 2.52 (inactive) | 0.41 (inactive) | 1.19 (inactive) | 0.611 (inactive) | -0.15 | -0.0734 (inactive) | -0.424 (inactive) | -0.327 |
